# Measured values: PubChem BioAssay (Tox21)
# Values without a mark were called inactive. Inconclusive results are not listed. Where a call stands in place of a potency, no number is given. Calls of active or inactive are those of the source. Unless noted, calls come from the whole dose curve.
# Legend:
# [1] = qHTS assay to identify small molecule antagonists of the sonic hedgehog signaling (Shh) pathway (AID 1259369); note: nearly all actives have a fitted effect of over 45% in size
# Method in brief: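 NIH/3T3-derived 3T3Gli1-Luc cells with stably integrated Gli1-Luc reporter were preincubated 4hr at 37 C, then given compounds in DMSO plus Shh conditioned medium and incubated 24hr. Firefly luciferase luminescence read after 30min reagent at room temperature.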
# [2] = qHTS assay to identify small molecule agonists of the androgen receptor (AR) signaling pathway in the presence of an antagonist - cell viability counter screen (AID 1259379; active = well fitted curve in the direction sought with a large enough effect in the repeat runs; an effect the other way counts as inactive or inconclusive; note: series mostly up to about 92 µM; nearly all actives have a fitted effect of over 25% in size)
# Method in brief: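 MDA-kb2 human breast carcinoma cells (stable MMTV-luciferase, AR/GR responsive) were seeded 3,000 cells/well, pre-incubated 5 hr at 37C without CO2, then given 3.0uM nilutamide and compounds at 15 concentrations for 16 hr. Viability was read by CellTiter-Fluor fluorescence.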
# [3] = qHTS assay to identify small molecule antagonists of the estrogen receptor beta (ER-beta) signaling pathway - cell viability counter screen (AID 1259382; active = well fitted curve in the direction sought with a large enough effect in the repeat runs; an effect the other way counts as inactive or inconclusive;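 note: HEK293T cells carrying ER-beta-UAS-bla reporter stimulated with estradiol; series mostly up to about 92 µM; nearly all actives have a fitted effect of over 55% in size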)
# Method in brief: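 ER-beta-UAS-bla HEK293T cells (2,000/well, 2% charcoal-stripped FBS) were pre-incubated 6 hr at 37C, then given compound plus 1nM final 17-beta-estradiol for 16 hr. Viability was read in the same wells by CellTiter-Glo luminescence after 30 min at room temperature.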
# [4] = qHTS assay to identify small molecule agonists of the estrogen receptor alpha (ER-alpha) signaling pathway in the presence of an antagonist - cell viability counter screen (AID 1259386; active = well fitted curve in the direction sought with a large enough effect in the repeat runs; an effect the other way counts as inactive or inconclusive;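 note: series mostly up to about 92 µM; cells exposed to compounds for 22 h at 37 °C before the viability read; nearly all actives have a fitted effect of over 30% in size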)
# Method in brief: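 VM7Luc4E2 cells (endogenous full-length ER-alpha, 4×ERE-luciferase) were held 5 days in phenol red-free medium with 10% charcoal-stripped FBS, plated, then given 10.0nM ICI-182,780 and compounds at 15 concentrations for 22hr at 37C; viability read by CellTiter-Fluor fluorescence.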
# [5] = target: Progesterone receptor (Homo sapiens) (UniProt P06401); experiment: qHTS assay to identify small molecule agonists of the progesterone receptor (PR) signaling pathway (AID 1346784); note: nearly all actives have a fitted effect of over 30% in size
# Sequence of Progesterone receptor (Homo sapiens) (P06401 whole entry, looked up): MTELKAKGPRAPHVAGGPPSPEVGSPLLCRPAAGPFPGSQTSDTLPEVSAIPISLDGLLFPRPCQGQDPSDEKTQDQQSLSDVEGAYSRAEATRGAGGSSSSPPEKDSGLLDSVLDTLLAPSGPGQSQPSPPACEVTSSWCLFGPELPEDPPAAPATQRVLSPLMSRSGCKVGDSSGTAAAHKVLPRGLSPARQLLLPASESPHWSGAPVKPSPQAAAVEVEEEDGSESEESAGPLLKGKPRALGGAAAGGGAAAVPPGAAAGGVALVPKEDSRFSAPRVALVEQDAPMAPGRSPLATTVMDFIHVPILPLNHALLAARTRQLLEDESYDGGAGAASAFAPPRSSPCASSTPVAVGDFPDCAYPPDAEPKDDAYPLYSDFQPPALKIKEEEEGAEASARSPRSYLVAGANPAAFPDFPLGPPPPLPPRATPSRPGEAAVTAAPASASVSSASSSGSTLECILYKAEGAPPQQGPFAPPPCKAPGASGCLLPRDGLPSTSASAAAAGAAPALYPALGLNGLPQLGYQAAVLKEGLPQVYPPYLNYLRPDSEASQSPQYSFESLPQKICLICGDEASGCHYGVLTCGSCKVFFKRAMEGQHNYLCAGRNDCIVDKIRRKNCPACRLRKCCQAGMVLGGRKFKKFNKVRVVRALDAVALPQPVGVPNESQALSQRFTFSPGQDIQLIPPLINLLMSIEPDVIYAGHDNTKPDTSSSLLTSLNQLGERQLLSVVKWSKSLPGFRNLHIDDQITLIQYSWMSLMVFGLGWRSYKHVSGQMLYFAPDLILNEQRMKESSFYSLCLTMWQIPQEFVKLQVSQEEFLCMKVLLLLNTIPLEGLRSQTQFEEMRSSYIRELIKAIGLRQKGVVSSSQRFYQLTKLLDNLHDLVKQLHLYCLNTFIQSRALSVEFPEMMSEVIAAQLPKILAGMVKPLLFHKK
# Method in brief: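 The screen uses PR-UAS-bla HEK 293T cells in charcoal-stripped serum (2%). Compounds are applied for 16 hr at 37C after a 6 hr pre-incubation, and reporter activity is detected with a FRET beta-lactamase substrate after 2 hr at room temperature.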
# [6] = target: Progesterone receptor (Homo sapiens) (UniProt P06401); experiment: qHTS assay to identify small molecule antagonists of the progesterone receptor (PR) signaling pathway (AID 1346795; active = well fitted inhibition curve with a large enough effect in the signal ratio in the repeat runs, not every such curve was filed as active; the % refers to the signal ratio)
# Method in brief: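 After 6 hr plating at 37C in 2% stripped-serum medium, PR-UAS-bla HEK293T cells got compounds, then 1 nM R5020. Sixteen hours later, LiveBLAzer substrate was applied for 2 hr at room temperature and fluorescence was recorded.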
# [7] = qHTS assay to identify small molecule antagonists of the progesterone receptor (PR) signaling pathway - cell viability counter screen (AID 1346798; active = well fitted curve in the direction sought with a large enough effect in the repeat runs; an effect the other way counts as inactive or inconclusive; note: nearly all actives have a fitted effect of over 50% in size; note: potency is the fitted concentration of half-maximal effect; for activity change, negative = cytotoxicity: series mostly up to about 92 µM)
# Method in brief: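 Viability was determined by ATP-based luminescence (CellTiter-Glo) in PR-UAS-bla HEK293T cells cultured in 2% charcoal-stripped serum and incubated 16 hr with compounds under R5020 stimulation.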
# [8] = qHTS assay to identify small molecule agonists of the progesterone receptor (PR) signaling pathway - cell viability counter screen (AID 1346799); note: nearly all actives have a fitted effect of over 45% in size
# Method in brief: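 Viability was scored by ATP luminescence (CellTiter-Glo, 30 min, room temperature) in the same wells used for the reporter readout, after 16 hr compound exposure of PR-UAS-bla HEK293T cells.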
# [9] = qHTS assay to identify small molecule antagonists of the TGF-beta/Smad signaling pathway - cell viability counter screen (AID 1346824; active = well fitted curve in the direction sought with a large enough effect in the repeat runs; an effect the other way counts as inactive or inconclusive; note: nearly all actives have a fitted effect of over 50% in size)
# Method in brief: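 SBE-bla HEK 293T cells were plated overnight at 37 C, then given compounds in DMSO plus TGF-beta1 (added as 0.25 ng/mL solution) for 5 hr. After the bla read, CellTiter-Glo was added to the same wells and luminescence read after 30 min at room temperature.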
# [10] = qHTS assay to identify small molecule agonists of the TGF-beta/Smad signaling pathway - cell viability counter screen (AID 1346829; active = well fitted curve in the direction sought with a large enough effect in the repeat runs; an effect the other way counts as inactive or inconclusive; note: top concentration of the series differs between compounds; nearly all actives have a fitted effect of over 45% in size)
# Method in brief: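 In parallel with the Smad reporter read, viability of HEK 293T cells stably carrying SBE-bla is quantified by ATP luminescence following 5 hr compound treatment.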
# [11] = qHTS assay to identify small molecule agonists of the TGF-beta/Smad signaling pathway (AID 1346859; active = well fitted activation curve with a large enough effect in the signal ratio in the repeat runs, not every such curve was filed as active; the % refers to the signal ratio; note: series mostly up to about 77 µM)
# Method in brief: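 Dual-wavelength fluorescence (460/530 nm emission) quantified beta-lactamase expression under the Smad binding element in HEK 293T cells following 5 hr compound treatment at 37 C.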
# [12] = target: Thyrotropin-releasing hormone receptor (Homo sapiens) (UniProt P34981); experiment: qHTS assay to identify small molecule antagonists of the thyrotropin-releasing hormone receptor (TRHR) signaling pathway (AID 1346877; active = well fitted inhibition curve with a large enough effect in the repeat runs, not every such curve was filed as active; note: series mostly up to about 51 µM)
# Sequence of Thyrotropin-releasing hormone receptor (Homo sapiens) (P34981 whole entry, looked up): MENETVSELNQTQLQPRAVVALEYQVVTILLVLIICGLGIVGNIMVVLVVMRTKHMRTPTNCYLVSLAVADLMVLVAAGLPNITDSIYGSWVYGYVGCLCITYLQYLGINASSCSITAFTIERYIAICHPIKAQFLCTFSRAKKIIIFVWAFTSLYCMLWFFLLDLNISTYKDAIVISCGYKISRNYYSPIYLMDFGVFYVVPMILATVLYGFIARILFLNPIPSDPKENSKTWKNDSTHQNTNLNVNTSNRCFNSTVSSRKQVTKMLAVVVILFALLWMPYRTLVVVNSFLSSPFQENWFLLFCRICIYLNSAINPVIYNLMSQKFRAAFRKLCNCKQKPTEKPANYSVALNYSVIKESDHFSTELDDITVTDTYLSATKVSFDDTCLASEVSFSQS
# Method in brief: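 TRHR-expressing HEK293 cells were seeded, cultured 18 h at 37 °C, then loaded with calcium dye for 2 h. Compounds were pre-incubated 5 min at room temperature before 1 nM TRH (final) was added, and kinetic fluorescence was recorded for 3 min.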
# [13] = target: Thyrotropin-releasing hormone receptor (Homo sapiens) (UniProt P34981); experiment: qHTS assay to identify small molecule agonists of the thyrotropin-releasing hormone receptor (TRHR) signaling pathway (AID 1346891); note: potency is the fitted concentration of half-maximal effect; for activation: series mostly up to about 58 µM
# Method in brief: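 Kinetic fluorescence (3 min, 1 s intervals) reported intracellular calcium after compound transfer onto TRHR-Hek293 cells pre-loaded with dye for 2 h at 37 °C.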
# [14] = target: Estrogen receptor (Homo sapiens) (UniProt P03372); experiment: qHTS assay to identify small molecule agonists of the estrogen receptor alpha (ER-alpha) signaling pathway in the presence of an antagonist (AID 1259383); note: top concentration of the series differs between compounds; nearly all actives have a fitted effect of over 15% in size
# Sequence of Estrogen receptor (Homo sapiens) (P03372 whole entry, looked up): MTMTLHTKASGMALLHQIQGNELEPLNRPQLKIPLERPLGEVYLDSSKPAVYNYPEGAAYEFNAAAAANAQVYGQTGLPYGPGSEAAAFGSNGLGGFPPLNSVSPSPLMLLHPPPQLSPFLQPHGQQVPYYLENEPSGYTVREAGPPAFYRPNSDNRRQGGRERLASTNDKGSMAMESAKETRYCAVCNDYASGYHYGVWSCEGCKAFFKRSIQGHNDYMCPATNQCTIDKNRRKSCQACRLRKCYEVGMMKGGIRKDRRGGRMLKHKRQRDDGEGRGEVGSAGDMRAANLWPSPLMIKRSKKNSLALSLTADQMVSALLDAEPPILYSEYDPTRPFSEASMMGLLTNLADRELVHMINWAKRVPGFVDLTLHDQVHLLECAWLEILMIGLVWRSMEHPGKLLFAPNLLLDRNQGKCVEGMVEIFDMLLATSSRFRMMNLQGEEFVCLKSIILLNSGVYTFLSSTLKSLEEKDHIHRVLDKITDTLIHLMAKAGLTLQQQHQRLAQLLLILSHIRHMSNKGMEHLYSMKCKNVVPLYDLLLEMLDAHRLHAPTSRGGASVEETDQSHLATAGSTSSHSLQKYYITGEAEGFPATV
# Method in brief: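 VM7Luc4E2 cells (endogenous full-length ER-alpha, 4×ERE-luciferase) were precultured 5 days in phenol red-free medium with 10% charcoal-stripped FBS, given 10.0nM ICI-182,780 (final), then treated with compounds at 15 concentrations for 22hr at 37C; luminescence read with ONE-Glo.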
# [15] = qHTS assay to identify small molecule agonists or antagonists of the thyroid stimulating hormone receptor (TSHR) signaling pathway - wild type cell line counter screen (AID 1259384)
# Method in brief: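 Wild-type HEK293 cells were plated 18 h at 37 C/5% CO2, pin-dosed with compound plus Ro20-1724 medium, held 30 min at room temperature, then given cAMP-d2 and anti-cAMP-cryptate; fluorescence was read after 1 h. Fifteen concentrations, triplicate.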
# [16] = target: Thyrotropin receptor (Homo sapiens) (UniProt P16473); experiment: qHTS assay to identify small molecule antagonists of the thyroid stimulating hormone receptor (TSHR) signaling pathway (AID 1259385); note: nearly all actives have a fitted effect of over 20% in size
# Sequence of Thyrotropin receptor (Homo sapiens) (P16473 whole entry, looked up): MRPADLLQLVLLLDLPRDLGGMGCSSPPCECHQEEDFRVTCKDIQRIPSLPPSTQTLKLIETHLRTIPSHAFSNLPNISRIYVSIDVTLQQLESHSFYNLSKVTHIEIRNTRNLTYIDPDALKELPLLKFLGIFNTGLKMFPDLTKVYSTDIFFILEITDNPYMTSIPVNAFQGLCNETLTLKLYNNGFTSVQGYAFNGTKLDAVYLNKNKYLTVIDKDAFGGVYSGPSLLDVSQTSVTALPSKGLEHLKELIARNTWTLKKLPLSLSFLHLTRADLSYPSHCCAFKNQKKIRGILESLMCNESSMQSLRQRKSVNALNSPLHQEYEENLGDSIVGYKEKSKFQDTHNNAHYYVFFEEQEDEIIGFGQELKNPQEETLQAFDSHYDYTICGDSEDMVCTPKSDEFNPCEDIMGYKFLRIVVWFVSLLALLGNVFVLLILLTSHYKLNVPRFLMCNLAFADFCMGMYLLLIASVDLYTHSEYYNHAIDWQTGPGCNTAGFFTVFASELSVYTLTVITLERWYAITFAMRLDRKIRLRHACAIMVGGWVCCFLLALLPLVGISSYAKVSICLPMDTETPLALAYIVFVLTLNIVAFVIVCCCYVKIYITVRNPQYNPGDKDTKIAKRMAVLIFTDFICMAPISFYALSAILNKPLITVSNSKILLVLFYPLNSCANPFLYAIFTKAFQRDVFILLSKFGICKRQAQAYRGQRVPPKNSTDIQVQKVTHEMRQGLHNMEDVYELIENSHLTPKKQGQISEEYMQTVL
# Method in brief: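 TSHR-HEK293 cells were plated and held 18 h at 37C/5% CO2, then given compound plus Ro20-1724 and stimulated with TSH at 1.5 ng/mL final. After 30 min at room temperature, cAMP was detected with cAMP-d2/anti-cAMP-cryptate (1 h) by fluorescence.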
# [17] = qHTS assay to identify small molecule agonists of the estrogen receptor beta (ER-beta) signaling pathway - cell viability counter screen (AID 1259380; active = well fitted curve in the direction sought with a large enough effect in the repeat runs; an effect the other way counts as inactive or inconclusive; note: nearly all actives have a fitted effect of over 30% in size; note: potency is the fitted concentration of half-maximal effect)
# Method in brief: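 ER-beta-UAS-bla HEK293T cells in medium with 2% charcoal-stripped FBS were preincubated 6 hr at 37C, dosed with compound in DMSO for 16 hr, then after the bla read, CellTiter-Glo was added for 30 min at room temperature; luminescence recorded.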
# [18] = target: Androgen receptor (Homo sapiens) (UniProt P10275); experiment: qHTS assay to identify small molecule agonists of the androgen receptor (AR) signaling pathway in the presence of an antagonist (AID 1259381); note: nearly all actives have a fitted effect of over 15% in size; note: potency is the fitted concentration of half-maximal effect
# Sequence of Androgen receptor (Homo sapiens) (P10275 whole entry, looked up): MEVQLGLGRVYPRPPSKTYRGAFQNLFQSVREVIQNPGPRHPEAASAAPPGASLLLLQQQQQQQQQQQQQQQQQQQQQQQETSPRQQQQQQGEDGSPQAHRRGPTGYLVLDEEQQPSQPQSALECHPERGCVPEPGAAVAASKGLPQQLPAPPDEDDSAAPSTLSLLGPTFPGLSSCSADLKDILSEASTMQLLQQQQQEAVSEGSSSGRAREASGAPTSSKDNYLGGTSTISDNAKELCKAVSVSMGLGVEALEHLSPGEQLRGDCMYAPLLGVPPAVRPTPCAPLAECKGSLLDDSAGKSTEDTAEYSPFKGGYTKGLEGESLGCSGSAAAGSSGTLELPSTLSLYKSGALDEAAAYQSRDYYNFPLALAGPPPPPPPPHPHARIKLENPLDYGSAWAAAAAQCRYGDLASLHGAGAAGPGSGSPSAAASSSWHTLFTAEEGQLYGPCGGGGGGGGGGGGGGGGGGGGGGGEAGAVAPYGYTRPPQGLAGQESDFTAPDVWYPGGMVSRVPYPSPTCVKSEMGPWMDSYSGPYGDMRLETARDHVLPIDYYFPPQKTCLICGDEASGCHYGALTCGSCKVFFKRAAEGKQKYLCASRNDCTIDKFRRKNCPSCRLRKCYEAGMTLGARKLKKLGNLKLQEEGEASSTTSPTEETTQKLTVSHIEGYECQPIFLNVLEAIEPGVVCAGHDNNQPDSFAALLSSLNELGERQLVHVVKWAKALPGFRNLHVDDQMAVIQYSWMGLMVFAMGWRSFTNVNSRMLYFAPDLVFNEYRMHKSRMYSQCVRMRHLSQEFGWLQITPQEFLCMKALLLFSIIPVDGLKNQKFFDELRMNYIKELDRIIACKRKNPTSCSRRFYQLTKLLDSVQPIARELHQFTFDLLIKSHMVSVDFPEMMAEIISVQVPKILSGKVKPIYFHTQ
# Method in brief: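 MDA-kb2 human breast carcinoma cells carrying an MMTV-luciferase reporter (AR- and GR-responsive) were treated with compounds at 15 concentrations plus 3.0uM final nilutamide for 16hr at 37C without CO2; luminescence was read after ONE-Glo addition.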
smiles,measurement,setting,value
CCCCCC/C=C/C=O,Potency,[1],inactive
same,Potency,[2],inactive
same,Potency,[3],inactive
same,Potency,[4],inactive
same,outcome,[5],inactive
same,Potency,[6],inactive
same,Potency,[7],inactive
same,Potency,[8],inactive
same,Potency,[9],inactive
same,Potency,[10],inactive
same,outcome,[11],inactive
same,outcome,[12],inactive
same,Potency,[13],inactive
CCCCC(CC)COCCCN (configuration not stated),Potency,[1],inactive
same,Potency,[2],inactive
same,Potency,[14],inactive
same,Potency,[15],inactive
same,Potency,[16],inactive
same,outcome,[5],inactive
same,Potency,[7],inactive
same,Potency,[9],inactive
same,Potency,[10],inactive
same,outcome,[11],inactive
same,outcome,[12],inactive
same,Potency,[13],inactive
Cc1cccc(Oc2ccccc2)c1,Potency,[1],inactive
same,Potency,[17],9.44 µM (active)
same,Potency,[14],inactive
same,Potency,[15],inactive
same,Potency,[16],inactive
same,Potency,[4],inactive
same,Potency,[6],inactive
same,Potency,[7],21.1 µM (active)
same,Potency,[9],inactive
same,Potency,[10],inactive
same,outcome,[11],inactive
same,outcome,[12],inactive
same,Potency,[13],inactive
Oc1ccc(C(O)CNCCCCCCNCC(O)c2ccc(O)c(O)c2)cc1O (configuration not stated),Potency,[1],inactive
same,Potency,[17],inactive
same,Potency,[3],inactive
same,Potency,[16],inactive
same,outcome,[5],inactive
same,Potency,[6],inactive
same,Potency,[8],inactive
same,Potency,[9],inactive
same,Potency,[10],inactive
same,outcome,[11],inactive
same,outcome,[12],inactive
same,Potency,[13],inactive
O=C(O)Cn1c(C(=O)Nc2nc(-c3ccccc3Cl)cs2)cc2ccccc21,Potency,[1],inactive
same,Potency,[2],inactive
same,Potency,[3],inactive
same,Potency,[14],inactive
same,Potency,[15],inactive
same,Potency,[16],inactive
same,Potency,[4],inactive
same,outcome,[5],inactive
same,Potency,[7],inactive
same,Potency,[9],inactive
same,Potency,[10],inactive
same,outcome,[12],inactive
same,Potency,[13],3.79 µM (active)
CC(=O)/C(C)=C/C1C(C)=CCCC1(C)C (configuration not stated),Potency,[1],inactive
same,Potency,[2],inactive
same,Potency,[3],inactive
same,Potency,[14],inactive
same,Potency,[16],inactive
same,Potency,[4],inactive
same,Potency,[6],inactive
same,Potency,[9],inactive
same,Potency,[10],inactive
same,outcome,[11],inactive
same,outcome,[12],inactive
same,Potency,[13],inactive
Nc1ccc(C(=O)Nc2ccccc2N)cc1,Potency,[1],inactive
same,Potency,[2],inactive
same,Potency,[18],5.96 µM (active)
same,Potency,[14],inactive
same,Potency,[16],inactive
same,Potency,[4],inactive
same,Potency,[7],13.3 µM (active)
same,Potency,[9],inactive
same,Potency,[10],inactive
same,outcome,[11],inactive
O=C(O)COC(=O)Cc1ccccc1Nc1c(Cl)cccc1Cl,Potency,[1],inactive
same,Potency,[2],inactive
same,Potency,[18],inactive
same,Potency,[14],inactive
same,Potency,[15],inactive
same,Potency,[16],inactive
same,Potency,[4],inactive
same,outcome,[5],inactive
same,Potency,[8],inactive
same,Potency,[9],inactive
same,Potency,[10],inactive
same,outcome,[11],inactive
CCN(CCO)CCCC(C)Nc1ccnc2cc(Cl)ccc12 (configuration not stated),"activity change, negative = inhibition",[1],5.56% [at 8.39 µM]
same,"activity change, negative = cytotoxicity",[2],-1.54% [at 8.39 µM]
same,"activity change, negative = cytotoxicity",[3],-2.09% [at 8.39 µM]
same,cAMP activity change,[15],"-5.44% [at 8.39 µM, hits give high values]"
same,"activity change, negative = inhibition",[16],-2.73% [at 8.39 µM]
same,"activity change, negative = cytotoxicity",[4],-3.53% [at 8.39 µM]
same,activation,[5],-0.495% [at 8.39 µM]
same,"activity change, negative = inhibition",[6],1.96% [at 8.39 µM]
same,"activity change, negative = cytotoxicity",[7],-13% [at 8.39 µM]
same,"activity change, negative = cytotoxicity",[8],-10.8% [at 8.39 µM]
same,"viability change, negative = cytotoxic",[9],-17% [at 6.97 µM]
same,"activity change, negative = cytotoxicity",[10],2.66% [at 6.97 µM]
same,activation,[11],-1.21% [at 6.97 µM]
same,"activity, negative = inhibition",[12],0.0536% [at 4.65 µM]
same,activation,[13],0.0624% [at 5.23 µM]
